HT1080-NT tox: kills 2HG-producing HT-1080-NT fibrosarcoma cells | HT-1080-NT fibrosarcoma viability, CellTiter-Glo ATP luminescence, 48 h | Potency, µM (titrated, usually from 46.1 µM), hits mostly cytotoxic | hit rate 1.6% among 360,000 | AID 686970;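 further: NT is the 2HG producing partner of a matched IDH1 knockdown line; nearly all actives have a fitted effect of over 55% in size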
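Viability by CellTiter-Glo luminescence after 48 h compound exposure at 37C of HT-1080-NT cells (750/well, RPMI, 5% FBS). % activity scaled between DMSO wells and medium-only wells, then curve-fitted and categorized by curve class.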
TDP1 cell CPT: DT40-hTDP1 cell growth loss with CPT. hit rate 12% among 420,000. chicken DT40 Tdp1-/-;hTDP1 cells + 20 nM CPT, ATP luminescence, 48 h. Potency, µM (highest dose often 46.2 µM), usual class: inhibitors; further: nearly all actives have a fitted effect of over 55% in size
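Cell growth measured by CellTiter-Glo luminescence after a minimum 48 h, 37 C compound exposure with 20 nM CPT in Tdp1-knockout DT40 cells stably expressing hTDP1, seeded 400/well; qHTS titration format.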
DT40 TDP1 no CPT: qHTS for Inhibitors of human tyrosyl-DNA phosphodiesterase 1 (TDP1): qHTS in cells in absence of CPT; hit rate 15% among 420,000; DT40 Tdp1-/- hTDP1 cells, no CPT, ATP luminescence, 48 h; Potency, µM (series often up to 46.2 µM), most hits filed as inhibitors; further: nearly all actives have a fitted effect of over 55% in size
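DT40 Tdp1-/-;hTDP1 cells, no CPT (DMSO vehicle only), 400 cells/well; compounds pin-transferred; ≥48 hr, 37 °C; CellTiter-Glo 30 min RT dark, luminescence read.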
ALOX12 inh: inhibitors of human 12S-lipoxygenase ALOX12 | P18054 | purified 12hLO, xylenol orange hydroperoxide absorbance | Potency, µM (doses to about 108 µM), most hits filed as inhibitors | hit rate 1.1% among 580,000
Target sequence (P18054 whole entry, looked up): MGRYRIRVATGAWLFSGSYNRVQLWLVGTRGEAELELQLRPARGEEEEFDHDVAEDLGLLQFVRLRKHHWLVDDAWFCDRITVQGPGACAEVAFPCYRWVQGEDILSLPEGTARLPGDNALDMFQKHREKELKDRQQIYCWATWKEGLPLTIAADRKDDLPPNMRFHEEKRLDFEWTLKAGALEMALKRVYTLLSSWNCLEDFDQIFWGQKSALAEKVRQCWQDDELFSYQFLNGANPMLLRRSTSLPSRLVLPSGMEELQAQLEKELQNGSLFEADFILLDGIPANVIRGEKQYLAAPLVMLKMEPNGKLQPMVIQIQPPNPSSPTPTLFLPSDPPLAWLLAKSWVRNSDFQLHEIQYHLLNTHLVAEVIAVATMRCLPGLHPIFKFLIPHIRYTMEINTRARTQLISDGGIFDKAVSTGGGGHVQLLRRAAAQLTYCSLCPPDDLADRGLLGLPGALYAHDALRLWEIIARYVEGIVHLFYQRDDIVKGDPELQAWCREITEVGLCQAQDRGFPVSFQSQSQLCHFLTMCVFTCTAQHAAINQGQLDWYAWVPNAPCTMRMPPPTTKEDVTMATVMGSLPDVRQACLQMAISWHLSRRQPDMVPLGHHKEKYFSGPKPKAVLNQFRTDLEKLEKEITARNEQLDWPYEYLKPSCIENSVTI
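Purified human 12hLO (150 nM final) in 25 mM Hepes, 0.01% Triton X-100, pH 7.0 was preincubated 15 min at room temperature with compound. Then 40 uM arachidonic acid was added, 30 min. Hydroperoxide was read by Fe-XO absorbance ratio 573/405 nm.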
IL-1B inflam inh: inhibitors of inflammasome signaling (IL-1 beta secretion). activity change, % at 57.5 µM. THP-1 LPS/ATP IL-1B secretion, AlphaLISA, 16 h; hits give low values. hit rate 4.7% among 360,000. AID 743279; in the data active means activity change below about -50%; inconclusive means mostly about -30% to -49%
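Secreted IL-1B measured by AlphaLISA bead assay after 16 h compound exposure of THP-1 cells; compounds (final up to 57.5 uM) added 1 h before LPS (250 ng/mL) and ATP (1.25 mM) stimulation; lower signal means less secretion.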
HT1080 IDH1KD tx: kills HT-1080 cells with IDH1 knockdown; HT-1080 IDH1 knockdown viability, ATP luminescence, 48 h; Potency, µM (top dose mostly 46.1 µM), hits mostly cytotoxic; hit rate 2% among 360,000
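Assay cells: HT-1080 with IDH1 knockdown, 750 per well, RPMI/5% FBS. Exposure: 48 h at 37 °C following 2 h pre-incubation. Read: CellTiter-Glo luminescence; fitted concentration-response, curve class assigned.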
Hits are given with their value; – = inactive; ? = inconclusive; · = no result given. Only a selection was taken, and hits are over-represented in it overall. Unless noted, the call rests on the fitted dose curve; in most records, active means well fitted curve in the direction sought with a large enough effect; inconclusive means small, poorly fitted or top-dose-only effect, or another doubt; inactive means no such curve, though single readings can be large; an effect the other way counts as inactive or inconclusive.

SMILES	HT1080-NT tox	TDP1 cell CPT	DT40 TDP1 no CPT	ALOX12 inh	IL-1B inflam inh	HT1080 IDH1KD tx
CN(C)C1=NC[C@H](Cc2ccccc2)N1CC1CCCCCC1	–	5.8µM	14.6µM	–	–	–
COCCCNC(=S)N1CCN(c2ccc([N+](=O)[O-])cc2)CC1	–	16.4µM	8.2µM	–	–	–
CCCN(Cc1cc2cc(C)ccc2[nH]c1=O)C(=O)c1cccc(Cl)c1	·	?	23µM	?	·	·
O=C(NCc1ccccc1)NC[C@H]1Cn2c(-c3ccc(Cl)cc3)cnc2CO1	·	·	·	–	·	·
CCCCn1nc(C(=O)Nc2ccc3nc(SC)sc3c2)c2ccccc2c1=O	·	·	·	–	·	·
C[C@]1(CO)[C@H]2Cc3sc(NC(=O)c4ccco4)nc3[C@@H](CC(=O)N3CCC(C(N)=O)CC3)[C@]2(C)CC[C@H]1O	·	·	·	–	·	·
C/C(=N\N=C(N)N)c1ccc(C)c(C)c1	–	18.4µM	?	–	?	–
Cc1cc(C)n(S(=O)(=O)c2cc(C(=O)O)c(Cl)cc2Cl)n1	–	–	?	–	–	–
C#Cc1cccc(NC(=O)c2ccc(Cl)cc2Cl)c1	–	–	29µM	–	–	–
CCCCCNC(=O)CCCC(=O)NCCCCC	·	·	·	–	·	·
CCOC(=O)c1cccc(NC(=O)C2CCN(S(=O)(=O)c3ccc4c(c3)oc(=O)n4C)CC2)c1	·	?	21µM	–	·	·
C/C(=N\Nc1ncnc2sc(C)c(C)c12)c1ccccn1	0.92µM	0.103µM	0.0146µM	?	–	0.517µM
O=C(NNc1ncnc2sccc12)c1ccc(Cl)cc1	?	13µM	9.2µM	–	–	–
CCC(/C=C/[C@@H](C)[C@H]1CCC2C3CC=C4C[C@@H](O)CC[C@]4(C)C3CC[C@@]21C)C(C)C (some centres not stated)	·	·	·	–	·	·
CCCc1ccc(S(=O)(=O)N2CCC(c3nnnn3-c3ccc(OC)cc3)CC2)cc1	·	–	–	–	·	·
CC(=O)c1c(C)oc2ccc(NS(=O)(=O)c3cccs3)cc12	–	?	?	–	–	–
CC(=O)C1=C(O)C(=Cc2ccccc2)OC1=O	–	–	?	14µM	–	–
C[C@]12CC[C@H](O)CC1=CCC1C2CC[C@@]2(C)C1CC[C@@H]2NC(=O)[C@@H](N)Cc1ccccc1 (some centres not stated)	–	?	20.6µM	?	-96.4	–
Cc1ccc(Oc2ccc(NC(=O)Cn3ccsc3=N)cc2)cc1	–	?	?	–	-100	?
COc1cc(S(=O)(=O)N2CCC(C(N)=O)CC2)c(C)cc1Br	·	·	·	–	·	·
Cc1ncc(CN2CCCC2C(=O)Nc2ccc(-c3cccc(F)c3)cc2)n1C (configuration not stated)	·	·	·	–	·	·
Cc1ccc(C(=O)N2CCN=C2SCc2ccc([N+](=O)[O-])cc2)cc1C	–	?	?	–	-85	–
COc1cc2c(cc1OC)C(CNC(=O)C=Cc1cc(OC)c(OC)c(OC)c1)C2 (configuration not stated)	–	?	18µM	–	–	–
CCNC(=O)NC(=O)CN1CCCCCCC1	·	·	·	–	·	·
FC(F)(F)c1cccc(Cc2noc(CN3CCCC(OCc4ccccn4)C3)n2)c1 (configuration not stated)	–	18.4µM	23.1µM	?	–	–
SMILES	HT1080-NT tox	TDP1 cell CPT	DT40 TDP1 no CPT	ALOX12 inh	IL-1B inflam inh	HT1080 IDH1KD tx
CC(C)N1C(=O)C2(CCCC2)C1C(=O)NCCCN1CCc2ccccc2C1 (configuration not stated)	·	·	·	–	·	·
CC(=O)NCCNc1nc2c(-c3ccccc3)nnn2c2ccccc12	–	?	8.2µM	–	–	–
O=C(Nc1ccccc1Oc1ccccc1)c1cc([N+](=O)[O-])ccc1Cl	–	16.4µM	?	?	–	–
O=C(C1=C[C@H](c2ccccc2)C[C@H](OCc2ccc(CO)cc2)O1)N1CCN(Cc2ccccc2)CC1	–	?	?	–	-60	–
OC(c1ccc(F)c(F)c1)c1nc(-c2ccccc2)cs1 (configuration not stated)	–	?	?	–	–	–
Cc1ccc(C(C)C)c(OCCN)c1	–	–	?	–	–	–
CCCNC(=O)C1(C)CCN(Cc2ccc(-c3ccccc3)o2)C1 (configuration not stated)	?	23.1µM	?	?	–	?
Cc1ccc(S(=O)(=O)Oc2ccc3c(C)cc(=O)oc3c2)cc1C	·	·	·	–	·	·
COC(=O)C(=O)N1CC[C@@H]2[C@H]1C(=O)N(C(C)C)C(=O)N2Cc1cccc(F)c1	·	·	·	–	·	·
CCCCC(=O)NC(c1ccco1)c1cc(Cl)c2cccnc2c1O (configuration not stated)	?	?	16µM	?	–	9.2µM
CCNC(=O)N1CCC(Cc2ccc(C(=O)NCCc3c[nH]c4ccccc34)cc2)CC1	·	·	·	–	·	·
Cc1ccc(C(=O)N2CCN(C3CCN(CCc4ccccc4)C3=O)CC2)cc1F (configuration not stated)	·	·	·	–	·	·
COc1ccc(-c2csc3ncnc(N4CCN(c5ccccc5)CC4)c23)cc1	–	?	?	–	–	?
COc1cc(NC(=O)N2CCc3nc(Nc4cc(Cl)cc(Cl)c4)ncc3C2)cc(OC)c1OC	?	23µM	?	–	?	?
CCC(=O)Nc1ccccc1-c1nc2ccccc2n(CC(=O)Nc2ccccc2OC)c1=O	·	5.8µM	5.8µM	–	·	·
CCN(CC)S(=O)(=O)c1ccc(C)c(NC(=S)N2CCN(C/C=C/c3ccccc3)CC2)c1	–	?	12µM	–	–	–
Cc1cccnc1C(c1ccc(F)cc1)N(C)C(=O)C1CCN(CCCOc2ccc(F)cc2)CC1 (configuration not stated)	?	?	?	–	?	?
CCOCc1cc(CN2CCN(c3cccc(Cl)c3)CC2)c(O)c2ncccc12	·	8.2µM	7.31µM	–	·	·
C[C@H]1CN([C@@H](C)CO)C(=O)c2cccc(NC(=O)Nc3ccc(C(F)(F)F)cc3)c2O[C@@H]1CN(C)S(=O)(=O)c1ccccc1	?	?	20.6µM	–	–	?
Clc1ccc(/C=C\c2nccc3c2[nH]c2ccccc23)cc1	21µM	?	?	–	–	18µM
COc1ccccc1NC(=O)Nc1nc(CC(=O)Nc2ccc(F)c(F)c2)cs1	–	?	14.6µM	–	-69.2	–
Cc1ccccc1CC(=O)NC1CCN(c2cc(-c3ccccc3)[nH]n2)CC1	·	·	·	–	·	·
O=c1[nH]cnc2nc(-c3ccccc3)c(-c3ccccc3)nc12	–	1.5µM	2.9µM	–	–	–
CC(=O)c1c(CC(=O)O)[nH]n(-c2nc3ccccc3s2)c1=O	10µM	?	?	?	–	10µM
Nc1ccc2c(c1)C(=O)c1ccc(N)cc1-2	–	–	–	–	-76.0	–
COc1ccccc1OCCNC(=O)C1CCCN(c2cn[nH]c(=O)c2)C1 (configuration not stated)	·	·	·	–	·	·
Cc1onc(-c2ccccc2)c1C(=O)N1CCN(CCc2ccccc2)CC1	–	–	?	–	–	–
Cc1oc(-c2ccccc2Cl)nc1Cn1c(SCc2cccc(F)c2)nc2cccnc21	·	23.1µM	25.9µM	–	·	·
